experiment: growth modulation of vineyard yeast isolate – strain RM11-1a, OD600, basal, 24 h, primary screen (AID 1177);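 also: cultures grown under basal conditions with no added stressor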; conditions: S. cerevisiae RM11-1a growth, OD600, 24 h; higher = more signal, called active from +8 up or from −8 down
Also: test concentration not given here.

z-score, inactive:
CCCCCCCCCCC(O)C1C=CC2C(=O)N(C)C(=O)C2N1NC(=O)OC(C)(C)C (centres undefined) 1.05
NC(N)=NCCCn1cc(CNC(=O)[C@@H](N)Cc2ccccc2)nn1 -0.297
CCOC(=O)C1CCCCN1 (centres undefined) 0.0958

experiment: growth of efflux-deficient E. coli DRC39 – strain DRC39, OD650, 24 h, E. coli filamentation inducers, primary screen (AID 1178);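 also: growth measured as culture turbidity by optical density at 650 nm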; conditions: E. coli DRC39 acrAB, higher = more signal, called active from +8 up or from −8 down

z-score, inactive:
Cc1ccc(S[C@]2(C(=O)O)CC(=O)N(Cc3cc(C(F)(F)F)cc(C(F)(F)F)c3)[C@@H]2c2ccc(CO)cc2)cc1 -0.296
CC(C)Cc1ccc(CN2CC[C@@H](NC(=O)Nc3ccccc3)C2)cc1 0.451
C=CC1c2cc(O)c(OC)cc2CCN1Cc1cc2c(cc1Br)OCO2 (centres undefined) -0.929
O=C1O[C@H](c2ccccc2)[C@H](c2ccccc2)N2[C@H]1[C@@H](C(=O)N1CCN(c3ncccn3)CC1)[C@]1(C(=O)Nc3ccc(C#CC4(O)CCCCCC4)cc31)[C@H]2c1ccc(OCCO)cc1 -0.427
COC(=O)C(CC#Cc1ccc2c(c1)[C@]1(C(=O)N2)[C@H](c2ccccc2OCCO)N2[C@H](c3ccccc3)[C@H](c3ccccc3)OC(=O)[C@H]2[C@@H]1C(=O)NC[C@H](O)c1ccccc1)C(=O)OC 0.405
Cc1ccccc1C(O)C1C=CC2C(=O)N(C)C(=O)C2N1N(c1ccccc1)c1ccccc1 (centres undefined) -0.209
CCC[C@@H]1C[C@@]1(CCC)[C@@H](NC(=O)OCc1ccccc1)c1ccc(-c2ccccc2)cc1 0.358
CN(C)C(=O)C1N=C(c2ccc(OCCCO)cc2)N(c2ccccc2)O1 (centres undefined) 1.16
O=C1O[C@H](c2ccccc2)[C@H](c2ccccc2)N2[C@H]1[C@@H](C(=O)O)[C@]1(C(=O)Nc3ccc(C#CC4=CCCCC4)cc31)[C@H]2c1ccc(O)cc1 -0.448
C=CCOC(=O)[C@H]1[C@@H]2C(=O)O[C@@H](c3ccccc3)[C@@H](c3ccccc3)N2[C@@H](c2ccc(OCCOC(=O)[C@H]3C[C@H]4C(=O)N[C@@H](CCCCNC(C)=O)C(=O)N4[C@H]3c3ccc(O)cc3)cc2)[C@]12C(=O)Nc1ccccc12 2.63
CN1C(=O)C2C=CC(C(O)c3cccc4ccccc34)N(N3CCCCC3)C2C1=O (centres undefined) -0.619
C=CCOC(=O)[C@H]1[C@@H]2C(=O)O[C@@H](c3ccccc3)[C@@H](c3ccccc3)N2[C@@H](c2ccc(OCCOC(=O)[C@@H]3C[C@@H]4C(=O)N5CCC[C@H]5C(=O)N4[C@@H]3c3ccc(O)cc3)cc2)[C@]12C(=O)Nc1ccc(I)cc12 -0.102
O=C1C2C=CC(C(O)c3ccccc3)N(Nc3ccccc3F)C2C(=O)N1c1ccccc1 (centres undefined) -0.737
CN(C)c1ccc(C(O)C2C=CC3C(=O)N(c4ccccc4)C(=O)C3N2Nc2ccc([N+](=O)[O-])cc2)cc1 (centres undefined) -0.876
[N-]=[N+]=NCc1ccccc1[C@H]1OC(c2ccc(OCCCO)cc2)=N[C@@]1(CCS(=O)(=O)c1ccccc1)C(=O)N1CCCCC1 -0.132
C=CCOC(=O)[C@H]1[C@@H]2C(=O)O[C@@H](c3ccccc3)[C@@H](c3ccccc3)N2[C@@H](c2ccc(OCCOC(=O)[C@@H]3C[C@@H]4C(=O)N[C@@H](CCCCNC(C)=O)C(=O)N4[C@@H]3c3ccc(O)cc3)cc2)[C@]12C(=O)Nc1ccc(I)cc12 -0.508
COc1cc2c(cc1OC)CN(C(=O)[C@@H]1[C@H]3C(=O)O[C@H](c4ccccc4)[C@H](c4ccccc4)N3[C@H](c3ccc(OCCO)cc3)[C@@]13C(=O)Nc1ccc(C#CC4(O)CCCCCC4)cc13)CC2 0.312
C=C(/C(=C/C[C@H](OC(C)=O)c1ccccc1OCCO)c1cc(C(=O)OC)ccc1OC)C(C)C -0.0536
CCOC(=O)C[C@H]1[C@H](OC(=O)c2cc3ccccc3oc2=O)[C@@H](NC(=O)c2ccc(-c3ccccc3)cc2)c2cc(OCCCO)ccc2N1C(=O)c1ccc2ccccc2n1 0.97
CN(C)CCCCNC(=O)[C@@H]1C[C@@H]2C(=O)N[C@@H](Cc3ccccc3)C(=O)N2[C@@H]1c1cccc(OCCO)c1 2.51
COc1ccc([Si](C)(C)[C@@H]2[C@@H](CCO)O[C@]3(C(=O)N(Cc4ccc(N5CCCCC5=O)cc4)c4ccccc43)[C@H]2C)cc1 1.99

From PubChem BioAssay
